# Assay outcomes from PubChem BioAssay.
# PLK1 PBD inh – PLK1 (human) polo-box domain binding inhibition; P53350; Plk1 PBD binding of FITC phosphopeptide, fluorescence polarization; Potency, µM, for inactives: max response, negative = inhibition, actives largely listed as inhibitors; 2.8% of 360,000 active; AID 720504; also: series mostly up to about 57 µM; nearly all actives have a fitted effect of over 65% in size
# Target sequence (P53350 whole entry, looked up, the tested form may be a part): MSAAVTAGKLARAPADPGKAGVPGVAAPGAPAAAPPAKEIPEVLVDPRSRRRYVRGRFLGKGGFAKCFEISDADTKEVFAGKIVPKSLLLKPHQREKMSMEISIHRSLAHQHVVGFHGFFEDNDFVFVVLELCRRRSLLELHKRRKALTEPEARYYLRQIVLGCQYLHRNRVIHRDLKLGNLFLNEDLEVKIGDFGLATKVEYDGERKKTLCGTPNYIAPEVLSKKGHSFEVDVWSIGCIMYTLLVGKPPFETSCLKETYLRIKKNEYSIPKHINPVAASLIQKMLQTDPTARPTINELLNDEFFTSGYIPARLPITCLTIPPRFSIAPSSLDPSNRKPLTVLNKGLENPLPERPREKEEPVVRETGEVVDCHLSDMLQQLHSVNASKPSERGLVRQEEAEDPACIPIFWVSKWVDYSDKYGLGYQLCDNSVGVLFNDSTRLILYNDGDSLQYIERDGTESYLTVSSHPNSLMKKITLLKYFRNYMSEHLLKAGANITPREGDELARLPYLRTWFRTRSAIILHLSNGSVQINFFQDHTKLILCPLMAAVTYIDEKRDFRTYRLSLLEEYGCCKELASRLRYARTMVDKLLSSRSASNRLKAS
# RORg inh – blocks mouse ROR gamma transcriptional activity. Drosophila S2 Gal4-RORgamma UAS-luciferase reporter, 20 h. Potency, µM (highest dose often 53.6 µM), inactives show top-dose activity change, negative = inhibition, usual class: inhibitors. 5.4% of 310,000 active; also: nearly all actives have a fitted effect of over 60% in size
#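 Luciferase reporter read in Schneider cells carrying Gal4-RORγ (mouse) and UAS-Photinus luciferase; cells given compound 1 h before 700 uM copper sulfate induction, then incubated 20 h at ambient temperature.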
# VP16 counter – Gal4-VP16 reporter inhibition counter-screen; Drosophila S2 Gal4-VP16 UAS-luciferase, luminescence, 20 h; Potency, µM (doses to about 53.6 µM), for the others: top-dose activity, negative = inhibition, hits mostly inhibitors; 3.5% of 310,000 active; AID 2546;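 also: Gal4-VP16 expression switched on by copper sulfate through the metallothionein promoter; nearly all actives have a fitted effect of over 50% in size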
# Sfp PPTase inh – blocks B. subtilis Sfp PPTase activity | Q9F4F7 | Biochemical Sfp PPTase activity, qHTS | Potency, µM, inactives show largest response in the series, negative = inhibition, actives largely listed as inhibitors | 3.5% of 310,000 active;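 also: the enzyme is Sfp with the accession as filed and its product quenches rhodamine fluorescence; 0% = enzyme reaction without inhibitor and -100% = no enzyme wells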
#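 Reaction rates are the 30-min fluorescence difference (ex 525, em 598 nm) in wells containing 15 nM Sfp, 5 uM rhodamine-CoA and 12.5 uM BHQ-2-YbbR at pH 7.6 with 10 mM MgCl2.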
# ALDH1A1 inh – blocks purified human ALDH1A1 activity; Purified ALDH1A1, NADH fluorescence, propionaldehyde substrate; Potency, µM (titrated, usually from 75.3 µM), inactives show top-dose activity, negative = inhibition, most hits filed as inhibitors; 7.3% of 220,000 active; active = well fitted inhibition curve with a large enough effect, not every such curve was filed as active; inconclusive = small, poorly fitted or top-dose-only effect, or another doubt; inactive = no such curve, though single readings can be large or run the other way;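 also: plate controls were no enzyme wells and a reference inhibitor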
# TbPYK inh – confirmation of Trypanosoma brucei pyruvate kinase inhibitors; shares compounds with PLK1 PBD inh; recombinant TbPYK, Kinase-Glo ATP luminescence; Potency, µM (titrated, usually from 76.9 µM), inactives show at the top dose activity change, negative = inhibition, usual class: inhibitors; 67% of 890 active; also: nearly all actives have a fitted effect of over 70% in size
# TbPYK orthogonal – inhibits T. brucei pyruvate kinase in orthogonal ADP-Glo assay. shares compounds with PLK1 PBD inh. recombinant TbPYK, ADP-Glo luminescence, 60 min. Potency, µM (doses to about 76.9 µM), for the others: at the highest dose activity change, negative = inhibition, hits mostly inhibitors. 62% of 890 active. AID 720584; also: nearly all actives have a fitted effect of over 75% in size
# * hit, by the source's call; ? = inconclusive; nt = not tested or not shown; [ ] = remark or other dose. This is a sample that favours compounds with a hit; in the whole collection about 12% have one here. Unless noted, calls follow the shape of the dose curve; as a rule, active = well fitted curve in the direction sought with a large enough effect; inconclusive = small, poorly fitted or top-dose-only effect, or another doubt; inactive = no such curve, though single readings can be large; an effect the other way counts as inactive or inconclusive. Unless noted, % is scaled to controls: 0 for no effect and ±100 for the full control effect; potency is read from the fitted curve at half-maximal effect.
SMILES,PLK1 PBD inh,RORg inh,VP16 counter,Sfp PPTase inh,ALDH1A1 inh,TbPYK inh,TbPYK orthogonal
O=C(NCCCN1CCCC1=O)C(=O)NCC1OCCCN1S(=O)(=O)c1ccccc1 (stereo not given),-14%,nt,nt,nt,nt,nt,nt
O=C(c1ccc2ncsc2c1)N1CCN(c2ccc(O)cc2)CC1,-19%,-19%,-1%,-95%,-9%,11µM*,?
C=CCN1C(=O)/C(=c2\sc3nc(=O)c(Cc4ccccc4Cl)nn3c2=O)c2ccccc21,12µM*,13µM*,?,11µM*,3.5µM*,35µM*,40µM*
O=C(NC(c1ccccc1)c1ccsc1)C1CCN(CCOc2ccc(Cl)cc2Cl)CC1 (stereo not given),-9%,nt,nt,nt,nt,nt,nt
Cc1ccc(/C=C/C(=O)N2CCN(S(=O)(=O)c3ccc(C)c(C)c3)CC2)o1,24µM*,25%,?,18µM*,3.5µM*,13µM*,16µM*
N#Cc1cc(-c2ccccc2)nn1-c1ccccc1,6µM*,11%,25%,18µM*,22µM*,2.5µM*,3.2µM*
O=C(NCc1ccccc1Cl)C(=O)NCC1OCCN1S(=O)(=O)c1ccc(F)cc1 (stereo not given),-12%,14%,7%,-1%,nt,18µM*,32µM*
Cc1nc(SCC(=O)O)c(C#N)c(C)c1CC(=O)c1ccccc1,-19%,-15%,-6%,7%,-25%,5.6µM*,11µM*
Cc1ccc(NC(=O)CCCCCNS(=O)(=O)c2ccc(C)cc2)cc1,-14%,1%,1%,13%,?,nt,nt
CS(=O)(=O)c1ccccc1-c1nnc(NC(=O)C2=COCCO2)o1,4%,nt,nt,nt,nt,nt,nt
CCC[C@H]1C[C@H](C(=O)N[C@H]([C@@H]2O[C@H](SC)[C@@H](O)[C@H](O)[C@@H]2O)[C@H](C)O)N(C)C1,nt,14%[16.9 µM],-3%[17 µM],11%,2%[20.9 µM],nt,nt
CC(CNCC1CCCO1)COc1cccc2ccccc12 (stereo not given),1%,-19%,3%,-16%,?,nt,nt
COc1cccc(C2Nc3c(F)cc(Br)cc3C3C=CCC32)c1OC (stereo not given),4%,41%,-5%,-12%,6%,nt,nt
CCOC(=O)c1ccc(/[N+]([O-])=C/c2ccccc2)cc1,21µM*,nt,nt,nt,nt,-26%,-11%
Cc1ccc(NC(=O)c2cc(-c3ccccc3)nn2-c2ccccc2)cc1,-1%,8%[10 µM],?,1%,?,nt,nt
CCN(CC)c1ccc(C(=O)O)cc1,-7%,-2%,5%,0%,-6%,nt,nt
C[C@H]1COc2c(N3CCN(C)CC3)c(F)cc3c(=O)c(C(=O)NCc4ccco4)cn1c23,nt,6%,1%,-2%,?,nt,nt
CC1NC(C(=O)O)Cc2c1[nH]c1ccccc21 (stereo not given),nt,nt,nt,-4%,2%,nt,nt
CN(C1CCCCC1)S(=O)(=O)c1ccc2c(c1)c(=O)c(C(=O)O)cn2C,3%,nt,nt,nt,nt,nt,nt
CCOc1ccccc1C=NNC(=O)c1cccc2ccccc12,3%,nt,nt,nt,nt,nt,nt
COCCN=C1NN=C(c2ccc(C)c([N+](=O)[O-])c2)CS1,27µM*,13µM*,-16%,-26%,?,?,?
COC(=O)C1=C(C(=O)OC)C(C(=O)OC)C(C(=O)OC)C(C(=O)OC)(C(=O)OC)C(C(=O)OC)=C1C(=O)OC (stereo not given),11µM*,nt,nt,nt,nt,28µM*,35µM*
CCCCCCCCN1C(=O)[C@H](CC(=O)NCCCOCCCC)C[C@@]2(C(=O)OC)CC(C)(C)CC=C12,5%,nt,nt,nt,nt,nt,nt
CCOc1cc(/C=C2/C(=N)N3N=C(CC)SC3=NC2=O)ccc1OC(=O)c1ccco1,?,9%,2%,-6%,nt,nt,nt
COc1cccc(NC(=O)CCC2CCN(C(=O)c3cncs3)CC2)c1,-3%,-38%,-11%,-10%,nt,20µM*,?
SMILES,PLK1 PBD inh,RORg inh,VP16 counter,Sfp PPTase inh,ALDH1A1 inh,TbPYK inh,TbPYK orthogonal
CC1(C(=O)NS(=O)(=O)c2cccc(F)c2)CCN1C(=O)CCc1ccccc1 (stereo not given),1%,nt,nt,nt,nt,nt,nt
CCOC(=O)C(C)(C)N(Cc1ccccc1C)S(=O)(=O)c1ccc(Cl)c([N+](=O)[O-])c1,-10%,2%,-16%,0%,-9%,3%,2%
O=C(O)CC(C(=O)O)N1C(=O)/C(=C/C=C/c2ccco2)SC1=S (stereo not given),2.4µM*,-25%,-5%,22µM*,nt,?,?
Oc1cc(O)cc(/C=C/c2ccc(O)c(O)c2)c1,-13%,-25%,3%,40µM*,?,11µM*,?
COc1ccc(S(=O)NC2CCCCC2)c(OC)c1C (stereo not given),-19%,-9%,-16%,50µM*,-12%,22µM*,20µM*
CCOC(=O)CCc1c(C)nc(SCC(=O)O)c(C#N)c1C,-20%,-13%,0%,79µM*,25µM*,2.2µM*,7.1µM*
O=C1C=CC(=O)N1c1ccc(Nc2ccccc2)cc1,24µM*,nt,nt,nt,nt,?,?
N#Cc1cccc(NC(=O)N2CC[C@@]3(CCCN(C(=O)c4ccncc4)C3)C2)c1,nt,4%,-11%,-6%,18%,nt,nt
CCCCNC(=O)C[C@@H]1C[C@@]2(C(=O)OCC)CCCC=C2N(Cc2ccc3c(c2)OCO3)C1=O,2%,nt,nt,nt,nt,nt,nt
COc1cc(/C=C2\N=C3CCCCCN3C2=O)ccc1O,65%,13%,3%,9%,?,nt,nt
Cn1ncc2c(NNC(=O)C3CCCCC3)ncnc21,-9%,-24%,6%,5%,5%,nt,nt
Cc1ccc(S(=O)(=O)NNc2ccccc2)c(C)c1,21µM*,-6%,-16%,18µM*,7.1µM*,16µM*,?
Cc1ccc(S(=O)(=O)C=CS(=O)(=O)c2ccc(C)cc2)cc1,2.7µM*,nt,nt,nt,nt,-61%,?
COc1cc2c(cc1OC)C(=O)C(Br)CC2 (stereo not given),0.95µM*,nt,nt,nt,nt,10µM*,5.6µM*
CC(OC(=O)C1=Cc2ccccc2OC1)C(=O)NCC1CCCO1 (stereo not given),12µM*,nt,nt,nt,nt,-7%,-7%
COC(=O)COc1ccc(C2Nc3c(Cl)ccc(C(=O)O)c3C3C=CCC32)cc1 (stereo not given),21µM*,8%,-3%,10µM*,?,?,?
CCC(=O)/C=C1/Sc2ccccc2N1CC,27µM*,-23%,-1%,28µM*,3.5µM*,?,18µM*
C[C@@H](C(=O)O)c1ccc(C(=O)c2ccccc2)s1,nt,13%[2.98 µM],-3%[17 µM],16%,-16%[20.9 µM],nt,nt
O=C1C=CC(=O)N1c1ccc2ccccc2c1,8.4µM*,nt,nt,nt,nt,25µM*,?
